Source: PubChem
Hits are enriched below; roughly 19% of the tested compounds scored in any of these assays.
TDP1 cell CPT = qHTS for Inhibitors of human tyrosyl-DNA phosphodiesterase 1 (TDP1): qHTS in cells in presence of CPT | chicken DT40 Tdp1-/-;hTDP1 cells + 20 nM CPT, ATP luminescence, 48 h | Potency, µM (highest dose often 46.2 µM), for inactives: at the top dose activity change, negative = growth inhibition, hits mostly inhibitors | actives 12% (n = 420,000); also: nearly all actives have a fitted effect of over 55% in size
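Cell growth measured by CellTiter-Glo luminescence after a minimum 48 h, 37 C compound exposure with 20 nM CPT in Tdp1-knockout DT40 cells stably expressing hTDP1, seeded 400/well; qHTS titration format.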
TDP1 cell noCPT = qHTS for Inhibitors of human tyrosyl-DNA phosphodiesterase 1 (TDP1): qHTS in cells in absence of CPT; DT40 Tdp1-/- hTDP1 cells, no CPT, ATP luminescence, 48 h; Potency, µM (doses to about 46.2 µM), for inactives: at the top dose activity change, negative = growth inhibition, hits mostly inhibitors; actives 15% (n = 420,000); also: nearly all actives have a fitted effect of over 55% in size
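Chicken DT40 Tdp1-/- cells stably complemented with human TDP1 were seeded at 400 cells/well with DMSO in place of 20 nM camptothecin. After compound pinning, cells grew at least 48 hr at 37 °C; viability read by CellTiter-Glo luminescence.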
HT1080 IDH1KD tx = qHTS for induction of synthetic lethality in tumor cells producing 2HG: qHTS for the HT-1080-IDH1KD cell line. HT-1080 IDH1 knockdown viability, ATP luminescence, 48 h. Potency, µM (titrated, usually from 46.1 µM), for inactives: at the top dose activity, negative = toxicity, hits mostly cytotoxic. actives 2% (n = 360,000). AID 686971, 2013;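 also: 0% = DMSO wells and -100% = cell-free medium wells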
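IDH1KD HT-1080 cells, 750/well, RPMI + 5% FBS; compound pinned after 2 h settling; 48 h, 37 °C; CellTiter-Glo luminescence; % activity normalised to DMSO and no-cell wells; curves fitted, classed by r2 and efficacy.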
KB-V1 MDR tox = qHTS assay for MDR1-selective chemotherapeutics: Primary screen using the drug-selected MDR subline cells KB-V1; KB-V1 MDR cells viability, CellTiter-Glo, 72 h; Potency, µM (top dose mostly 46.1 µM), most hits filed as cytotoxic; actives 3.4% (n = 400,000); AID 1347076, 2019; also: nearly all actives have a fitted effect of over 60% in size
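In this primary screen, KB-V1 cells overexpressing P-gp are incubated with library compounds (lowest to highest concentration) for 72 h at 37 degrees C before a luminescent ATP viability read.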
KB-3-1 tox = qHTS assay for MDR1-selective chemotherapeutics: Primary screen using the parental adenocarcinoma cell KB-3-1 | KB-3-1 viability, CellTiter-Glo ATP luminescence, 72 h | Potency, µM (series often up to 46.1 µM), actives largely listed as cytotoxic | actives 1.4% (n = 400,000) | AID 1347075, 2019; also: nearly all actives have a fitted effect of over 60% in size
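Cells are dispensed, compounds pinned in, plates held at 37 °C for 72 h, then CellTiter-Glo is added and luminescence read after 10 minutes. Cell line: parental KB-3-1 in phenol-red-free DMEM, 10% FBS.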
HT1080-NT tox = qHTS for induction of synthetic lethality in tumor cells producing 2HG: qHTS for the HT-1080-NT fibrosarcoma cell line; Potency, µM (series often up to 46.1 µM), inactives show at the highest dose activity, negative = less viability, hits mostly cytotoxic; actives 1.6% (n = 360,000); HT-1080-NT fibrosarcoma viability, CellTiter-Glo ATP luminescence, 48 h; AID 686970, 2013;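 also: NT is the 2HG producing partner of a matched IDH1 knockdown line; 0% = DMSO-treated cells and -100% = media-only wells without cells; nearly all actives have a fitted effect of over 55% in size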
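Read-out is CellTiter-Glo luminescence after 10 minutes at room temperature, following 48 hours' compound treatment of HT-1080-NT cells (750 cells/well, RPMI, 5% FBS, 37 degrees C).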
Starred values were filed as active, the others as inactive; i = inactive; ? = inconclusive; / = no result given; [ ] = remark or other dose. Calls follow the shape of the dose curve; as a rule, active = well fitted curve in the direction sought with a large enough effect; inconclusive = small, poorly fitted or top-dose-only effect, or another doubt; inactive = no such curve, though single readings can be large; an effect the other way counts as inactive or inconclusive. Unless noted, % is scaled to controls: 0 for no effect and ±100 for the full control effect; potency is read from the fitted curve at half-maximal effect.

SMILES	TDP1 cell CPT	TDP1 cell noCPT	HT1080 IDH1KD tx	KB-V1 MDR tox	KB-3-1 tox	HT1080-NT tox
CCOC(=O)C(=O)c1c(-c2ccc(C)cc2)nc2ccccn12	23µM*	?	-2%	i	i	-3%
Cc1ccc([C@H]2N[C@]3(CCCN(Cc4ccco4)C3=O)[C@H]3C(=O)N(C)C(=O)[C@@H]23)cc1	-19%	-9%	-2%	i	i	15%
CC(=O)c1ccc(NC(=O)c2c3c(nc4ccccc24)C(=O)N(C2CCCCC2)C3)cc1	21µM*	21µM*	/	i	i	/
CC(C)(C)c1ccc(NC(=O)C(=O)C2C(=O)Nc3ccccc32)cc1 (configuration not stated)	?	13µM*	2%	i	i	-1%
C/C(=C\c1ccccc1)C(=O)Nc1ccc(Cl)cn1	-16%	-13%	-2%	i	i	10%
O=C(Nc1ccc2nc(-c3ccccc3)[nH]c2c1)c1ccco1	?	21µM*	-24%	i	?	-19%
Cc1[nH]c2ccccc2c1C(=O)CSc1nnc(C2CC2)o1	0%	?	14%	i	i	21%
O=S(=O)(c1ccccc1)N1CCN=C1SCc1ccc(Cl)cc1	?	18µM*	2%	i	i	4%
Cc1nc(C)c(CC(=O)N2CCOc3ccc(CN4CCOCC4)cc3C2)s1	-2%[9.04 µM]	?	/	/	/	/
O=C(Cn1c2[n+](c3ccc(C(F)(F)F)cc31)CCCCC2)c1ccc2c(c1)OCCO2	?	21µM*	-5%	i	?	-1%
CCN(CC)S(=O)(=O)c1cc(NC(=O)c2ccc(Br)s2)ccc1C	?	16µM*	?	?	?	-16%
COc1ccc(S(=O)(=O)N2CCOC23CCN(S(=O)(=O)c2ccc(C)cc2)CC3)cc1	?	?	-14%	i	i	-18%
COCCN(C(=O)COC(=O)c1ccc(-c2ccccc2)cc1)c1c(N)n(Cc2ccccc2)c(=O)[nH]c1=O	?	?	0%	i	i	1%
c1ccc(-c2cn3c(n2)-c2ccccc2C3)cc1	?	15µM*	?	10µM*	?	?
COc1cc2c(-c3ccc4cc[nH]c4c3)c(-c3ccsc3)oc(=O)c2cc1OC	18µM*	21µM*	1%	i	?	-1%
CCCC(=O)Nc1ccccc1-c1nnc(SCC)[nH]c1=O	-1%	12%	1%	?	i	8%
Cc1ccccc1C(C)(O)c1cnc(C)n1Cc1ccccc1 (configuration not stated)	21µM*	12µM*	0%	?	?	-6%
Cc1ccccc1C(=O)N1CCC(C(=O)Nc2ccc(S(=O)(=O)N3CCCCC3)cc2)CC1	16µM*	12µM*	-19%	?	?	0%
CCc1nc2c(OCc3ccc(Cl)cc3)cccn2c1N(C)C(=O)c1ccc(C)cc1	18µM*	18µM*	-25%	?	i	?
CCCCN(C(=O)c1ccc(-n2nc(C)cc2C)cc1)c1c(N)n(CCC)c(=O)[nH]c1=O	-4%	-2%	4%	i	i	9%
Cc1ccccc1NC(=O)CSc1nc2ccccc2c2nc(CCn3cncc3C)nn12	0%	-20%	0%	?	i	-3%
CCOC(=O)C1=CNS(=O)(=O)NC1c1cccc(O)c1 (configuration not stated)	-16%	-6%	15%	?	i	9%
CC(=O)c1ccc(S(=O)(=O)N(C)CC(=O)NCC2CCCCC2)cc1	6%	-17%	6%	i	i	-4%
Cc1cc(C)n(CCc2nc(-c3ccc(C)o3)cs2)n1	?	16µM*	21%	i	i	17%
CC1CCc2nc(NC(=O)CCSc3ccccc3)sc2C1 (configuration not stated)	-7%	-10%	10%	i	i	-1%
SMILES	TDP1 cell CPT	TDP1 cell noCPT	HT1080 IDH1KD tx	KB-V1 MDR tox	KB-3-1 tox	HT1080-NT tox
COc1ccc(-c2nc(C#N)c(NCCCN(C)C)o2)cc1OC	-18%	-5%	2%	i	i	6%
O=C(Nc1cc(Sc2nc3ccccc3s2)cc([N+](=O)[O-])c1)c1ccccc1	?	16µM*	-25%	?	?	-22%
O=C(Nc1ccc2oc(-c3ccncc3)nc2c1)c1ccc([N+](=O)[O-])o1	2.9µM*	5.8µM*	16µM*	i	?	6.5µM*
COc1ccccc1CNC(=O)c1cnc(N(C)C)nc1	?	?	/	i	i	/
CCN(CC)S(=O)(=O)c1cccc(-c2nnc(SC(C)C#N)n2Cc2ccccc2)c1 (configuration not stated)	15µM*	18µM*	-9%[9.24 µM]	?	i	-15%
CC(C)c1ccc(S(=O)(=O)c2nnn3c2nc(N2CCN(C)CC2)c2sccc23)cc1	16µM*	?	/	i	i	/
CC(C)(C)NC(=O)c1ccc2c(c1)CCO2	-7%	-14%	4%	i	i	5%
Cc1ccc(NC(=O)C(NC2CCCc3ccccc32)c2ccccc2)cc1Cl (configuration not stated)	2.9µM*	18µM*	-26%	i	?	-5%
COc1ccc(C(c2c(NC(=O)c3ccco3)sc(C)c2C)N2CCOCC2)cc1 (configuration not stated)	?	?	7%	?	i	0%
CCn1c(CNC(=O)c2cccc(C)c2)nc2ccccc21	-29%	-30%	0%	i	i	-4%
COc1ccc2cc(CCNC(=O)c3cc4ccccc4o3)c(=O)[nH]c2c1	21µM*	?	-2%	i	i	-3%
Cc1cc(C)n(-c2ccccc2[N+](=O)[O-])n1	4%	?	-5%	i	i	3%
O=C(Nc1ccccn1)c1sc2ccccc2c1Cl	/	/	/	i	i	/
CN(C(=O)CSc1nc2ccccc2n1CC(=O)N(C)C1CCCCC1)c1ccc(F)cc1	?	29µM*	/	i	i	/
CCCCNS(=O)(=O)c1ccc2nc(SCC(=O)c3ccccc3OC)[nH]c2c1	10µM*	?	?	i	i	?
